Data taken from PubChem BioAssay (Tox21).
Unmarked numbers belong to inactive results. Results filed as inconclusive are left out. Entries that show only a call come without a potency. Activity calls are given as the source filed them. Unless noted, calls follow the shape of the dose curve; as a rule, active = well fitted curve in the direction sought with a large enough effect in the repeat runs; inconclusive = weak or mixed curves; inactive = no such curve, though single readings can be large; an effect the other way counts as inactive or inconclusive.

Legend:
[1] = qHTS assay to identify small molecule agonists of the hypoxia (HIF-1) signaling pathway - cell viability counter screen (AID 1224844; calls by dose curve; also: nearly all actives have a fitted effect of over 50% in size)
Summary of the method: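 HRE-bla ME-180 cells, 2,000/well in 0.5% dialyzed FBS medium, treated 17 h at 37C with compounds. Viability read in the same wells as the bla reporter, by CellTiter-Glo luminescence after 30 min at room temperature.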

[2] = qHTS assay to identify small molecule agonists of H2AX (AID 1224845; active = well fitted activation curve with a large enough effect in the signal ratio in the repeat runs, not every such curve was filed as active; the % refers to the signal ratio)
Summary of the method: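 Wild-type CHO-K1 cells plated overnight, then exposed 3 hr at 37C to compounds at 15 concentrations (0.76% DMSO). Lysed, then HTRF anti-pH2AX(S139)-cryptate/anti-H2AX-d2 detection after 24 hr at room temperature; emissions 665 and 620 nm.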

[3] = qHTS assay to identify small molecule agonists of the hypoxia (HIF-1) signaling pathway (AID 1224846; active = well fitted activation curve with a large enough effect in the signal ratio in the repeat runs, not every such curve was filed as active; the % refers to the signal ratio)
Summary of the method: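 HRE-bla ME-180 beta-lactamase reporter cells in medium with 0.5% dialyzed FBS, pre-incubated 5 h then exposed to compounds 17 h at 37C, 5% CO2; reporter induction read with CCF4-AM FRET substrate.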

[4] = qHTS assay to identify small molecule agonists of H2AX - cell viability counter screen (AID 1224847; calls by dose curve; also: top concentration of the series differs between compounds; nearly all actives have a fitted effect of over 30% in size)
Summary of the method: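 After overnight plating of 1000 CHO-K1 cells per well, a 15-concentration compound series was applied for 3 hr at 37C. Luminescence from CellTiter-Glo, read following 30 min at room temperature, reflected cell viability.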

[5] = qHTS assay to identify small molecule antagonists of the estrogen related receptor (ERR) signaling pathway from Tox21 library (AID 1224848); also: nearly all actives have a fitted effect of over 50% in size; also: potency is read from the fitted curve at half-maximal effect
Summary of the method: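 Screening used an ERR reporter line supplied by NTP, exposed for 18 h at 37 C to library compounds delivered in DMSO. Signal was luciferase luminescence developed with ONE-Glo at room temperature for 30 min.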

[6] = qHTS assay to identify small molecule agonists of the estrogen related receptor (ERR) signaling pathway from Tox21 library (AID 1224849; calls by dose curve; also: nearly all actives have a fitted effect of over 15% in size); conditions: ERR reporter cell line, ONE-Glo luciferase, 18 h; at 92.4 µM (top of the series) unless noted
Summary of the method: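 ERR reporter cells (NTP line) pre-incubated 6 hours at 37 C, then exposed to compounds for 18 hours at 37 C. ONE-Glo luciferase luminescence was read after 30 minutes at room temperature.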

[7] = qHTS RealTime-Glo MT Cell Viability Assay in HepG2 cells - 24 hour (AID 1224867); also: nearly all actives have a fitted effect of over 50% in size
Summary of the method: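 Viability was tracked continuously by NanoLuc luminescence from prosubstrate reduced by living HepG2 cells, at successive time points over 40 h of compound exposure. Cells with reagent were preincubated 5 h at 37 °C before compound addition.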

[8] = qHTS RealTime-Glo MT Cell Viability Assay in HEK293 cells - 32 hour (AID 1224868); also: top concentration of the series differs between compounds; nearly all actives have a fitted effect of over 50% in size
Summary of the method: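 Viability tracked continuously by luminescence as live cells reduce a prosubstrate for NanoLuc; HEK293 cells preincubated 5 h, compound-treated at 37 C, and read at 0, 8, 16, 24, 32 and 40 h.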

[9] = qHTS RealTime-Glo MT Cell Viability Assay in HepG2 cells - 40 hour (AID 1224870); also: nearly all actives have a fitted effect of over 50% in size
Summary of the method: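 HepG2 cells mixed with RealTime-Glo MT reagents (NanoLuc plus cell-permeant prosubstrate) were seeded at 600 cells/well, incubated 5 h at 37 C/5% CO2, then pinned with compounds in DMSO; nonlytic luminescence tracked viability during 40 h treatment.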

[10] = A CellTox Green Cytotoxicity Assay to monitor cytotoxicity in HEK293 cells - 0 hour (AID 1224869); also: nearly all actives have a fitted effect of over 50% in size; also: potency is read from the fitted curve at half-maximal effect
Summary of the method: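 HEK293 cells, 600/well, were preincubated 5 hours and then exposed to compounds at 37 C for up to 40 hours. A cell-impermeant cyanine dye staining dead-cell DNA was read by fluorescence at 0, 8, 16, 24, 32 and 40 h time points.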

Row | Compound | Potency [1] | outcome [2] | outcome [3] | Potency [4] | Potency [5] | activity change, positive = activation [6] | Potency [7] | Potency [8] | Potency [9] | Potency [10]
1 | O=C(O)CCCl | inactive | inactive | inactive | inactive | inactive | -15.3% | inactive | inactive | inactive | –
2 | CCOC(=O)c1cccc(N)c1 | inactive | inactive | inactive | inactive | inactive | -2.77% [at 42.5 µM] | inactive | inactive | inactive | inactive
3 | CN(C)CCCSc1ccccc1NC(=O)/C=C/c1ccccc1 | inactive | inactive | inactive | inactive | – | 9.36% [at 42.5 µM] | inactive | inactive | inactive | 16.9 µM (active)
4 | CN1CCCC1 | inactive | inactive | inactive | inactive | inactive | 4.55% | inactive | inactive | inactive | –
5 | Cc1cc2c(cc1S(N)(=O)=O)S(=O)(=O)CCC2 | inactive | inactive | inactive | inactive | inactive | 2.29% [at 42.5 µM] | inactive | – | inactive | inactive
6 | Cc1cnc(NS(=O)(=O)c2ccc(N)cc2)nc1 | inactive | inactive | inactive | inactive | inactive | 2.51% [at 42.5 µM] | inactive | – | inactive | –
7 | C[N+](C)(C)CC(O)CC(=O)[O-] (configuration not stated) | inactive | inactive | inactive | inactive | inactive | 3.63% [at 42.5 µM] | inactive | inactive | inactive | –
8 | CC(=O)Nc1c(I)cc(I)c(C(=O)O)c1I | inactive | inactive | inactive | inactive | inactive | 7.03% [at 42.5 µM] | inactive | – | inactive | –
9 | NC(=O)c1ccc([N+](=O)[O-])cc1 | inactive | inactive | inactive | inactive | inactive | -5.69% | inactive | inactive | inactive | –
10 | CC/C=C\CC/C=C/C(OCC)OCC | inactive | inactive | inactive | inactive | inactive | 2.27% | inactive | inactive | inactive | inactive
11 | CC(=O)Nc1ccc(S(N)(=O)=O)cc1 | inactive | inactive | inactive | inactive | inactive | 4.26% | inactive | inactive | inactive | inactive
12 | CCCCCCCCCCCC | inactive | inactive | inactive | inactive | inactive | 11.3% | inactive | inactive | inactive | –
13 | O=C(O)COc1nn(Cc2ccccc2)c2ccccc12 | inactive | inactive | inactive | inactive | inactive | 0.25% [at 42.5 µM] | inactive | inactive | inactive | inactive
14 | CCc1ccc(O)c(OC)c1 | inactive | inactive | inactive | inactive | inactive | 4.86% | inactive | inactive | inactive | –
15 | COC(=O)NN | inactive | inactive | inactive | inactive | inactive | -24.9% | inactive | inactive | inactive | inactive
16 | COc1ccc2c(c1)CCCC2=O | inactive | inactive | inactive | inactive | – | 4.85% [at 42.5 µM] | inactive | inactive | inactive | inactive
17 | C/C=C(\C)C#N | inactive | inactive | inactive | inactive | – | 0.294% | inactive | inactive | inactive | inactive
18 | C[C@@H]1CCN(C(=O)[C@H](CCCN=C(N)N)NS(=O)(=O)c2cccc3c2NC[C@H](C)C3)[C@@H](C(=O)O)C1 | inactive | inactive | inactive | inactive | inactive | 6.26% [at 42.5 µM] | inactive | inactive | inactive | inactive
19 | CCCCCOC(=O)CCCCC | inactive | inactive | inactive | inactive | – | 0.374% | inactive | inactive | inactive | –
20 | C1OCOCO1 | inactive | inactive | inactive | inactive | inactive | 6.76% | inactive | – | inactive | inactive
21 | CN1N=C(C(N)=O)CCC1=O | inactive | inactive | inactive | inactive | – | 0.737% [at 42.5 µM] | inactive | inactive | inactive | inactive
22 | O=C1CCCN1C1CCCCC1 | inactive | inactive | inactive | inactive | inactive | -1.04% | inactive | inactive | inactive | –
23 | COC(=O)CCSCCC(=O)OC | inactive | inactive | inactive | inactive | inactive | 1.8% | inactive | inactive | inactive | –
24 | C=C(C)C(=O)OCCCCCCCC(C)C | inactive | inactive | inactive | inactive | inactive | 2.01% | inactive | inactive | inactive | –
25 | Nc1c[n+](N2CCOCC2)no1 | inactive | inactive | inactive | inactive | inactive | 0.251% [at 42.5 µM] | inactive | inactive | inactive | –

Row | Compound | Potency [1] | outcome [2] | outcome [3] | Potency [4] | Potency [5] | activity change, positive = activation [6] | Potency [7] | Potency [8] | Potency [9] | Potency [10]
26 | O=C(c1ccccc1)C1CCCCC1 | inactive | inactive | inactive | – | inactive | 3.6% | inactive | inactive | inactive | inactive
27 | CCCCOCCOCCOCc1cc2c(cc1CCC)OCO2 | inactive | inactive | inactive | inactive | – | – | inactive | inactive | – | inactive
28 | OC[C@]1(O)OC[C@@H](O)[C@H](O)[C@@H]1O | inactive | inactive | inactive | inactive | – | – | inactive | inactive | inactive | inactive
29 | N=C(N)c1ccc(OCCCOc2ccc(C(=N)N)cc2)cc1 | inactive | inactive | inactive | inactive | – | – | inactive | inactive | – | inactive
30 | Cc1ccc(C#N)cc1 | inactive | inactive | inactive | inactive | – | 1.46% | inactive | inactive | inactive | –
31 | Nc1ccccc1S(=O)(=O)O | inactive | inactive | inactive | – | inactive | 3.7% | inactive | – | inactive | inactive
32 | Cc1nc2c([nH]1)c(=O)n(C)c(=O)n2Cc1ccco1 | inactive | inactive | inactive | inactive | – | – | inactive | inactive | inactive | –
33 | CO[C@]12C[C@@H](COC(=O)c3cncc(Br)c3)CN(C)[C@@H]1Cc1cn(C)c3cccc2c13 | inactive | inactive | inactive | – | inactive | 6.2% [at 42.5 µM] | inactive | – | inactive | inactive
34 | C=C1CC[C@H]2C[C@@H]1C2(C)C | inactive | inactive | inactive | inactive | – | – | inactive | – | inactive | –
35 | ClC(Cl)(Br)Br | inactive | inactive | inactive | – | inactive | 1.45% | inactive | inactive | inactive | inactive
36 | NS(=O)(=O)c1ccccc1Cl | inactive | inactive | inactive | inactive | – | 2.78% | inactive | – | inactive | inactive
37 | COC(C)(C)CCCC(C)CC=O (configuration not stated) | inactive | inactive | inactive | – | inactive | 8.65% | inactive | inactive | – | inactive
38 | CCC(=O)OC(C)c1ccccc1 (configuration not stated) | inactive | inactive | inactive | – | inactive | 0.422% | inactive | inactive | – | inactive
39 | CCCN1CCCC[C@H]1C(=O)Nc1c(C)cccc1C | inactive | inactive | inactive | – | inactive | 6.18% [at 42.5 µM] | inactive | – | inactive | inactive
40 | O=c1cc(CO)occ1O | inactive | inactive | inactive | – | inactive | 3.24% [at 42.5 µM] | inactive | inactive | – | inactive
41 | CCCCCCOC(=O)CCCCC(=O)OCCCCCC | inactive | inactive | inactive | – | inactive | 5.81% | inactive | inactive | – | inactive
42 | CC(C)(C)NCCNC(C)(C)C | inactive | inactive | inactive | – | inactive | 3.81% | inactive | – | – | inactive
43 | FC(F)OC(Cl)C(F)(F)F (configuration not stated) | inactive | inactive | inactive | – | inactive | 8.92% | inactive | inactive | inactive | inactive
44 | C[C@H](NC(CCc1ccccc1)C(=O)O)C(=O)N1CCC[C@H]1C(=O)O (some centres not stated) | inactive | inactive | inactive | – | 5.96 µM (active) | -0.914% [at 42.5 µM] | inactive | inactive | inactive | inactive
45 | N#Cc1ccc(C2CCCc3cncn32)cc1 (configuration not stated) | inactive | inactive | inactive | inactive | – | -20.4% [at 42.5 µM] | inactive | – | inactive | inactive
46 | O=C1OC(=O)C2CCCCC12 (configuration not stated) | inactive | inactive | inactive | – | inactive | -1.02% | inactive | inactive | inactive | inactive
47 | CCOC(=O)C(=O)OCC | inactive | inactive | inactive | – | inactive | 4.42% | inactive | inactive | inactive | inactive
48 | CCOC(=O)c1ccc(C)cc1 | inactive | inactive | inactive | – | – | 4.47% | inactive | inactive | inactive | inactive
49 | O=C(O)CNC(=O)c1ccc([N+](=O)[O-])cc1 | inactive | inactive | inactive | inactive | – | 4.79% | inactive | – | inactive | inactive
50 | Cc1[nH]c(=O)c(C#N)cc1-c1ccc2nccn2c1 | inactive | inactive | inactive | inactive | – | – | inactive | inactive | – | inactive
